Only some compounds are listed: those with a hit (about 9.5% of all), similar ones and a draw of the others.
Pf growth 48h – P. falciparum growth inhibition at 48 hours (one generation); hit rate 5.9% among 310,000; AID 504832; Potency, µM (highest dose often 28.7 µM), inactives show top-dose activity change, negative = inhibition, most hits filed as inhibitors; P. falciparum luciferase growth in erythrocytes, 48 h; active = well fitted inhibition curve with a large enough effect; inconclusive = small, poorly fitted or top-dose-only effect, or another doubt; inactive = no such curve, though single readings can be large or run the other way; note: % is set by controls: 0 for no effect and ±100 for the full control effect
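Growth was read as firefly luciferase luminescence after a 48 h, 37 C, 5% CO2 exposure of compounds to reporter-bearing P. falciparum cultures (0.1% parasitemia, 2% hematocrit final) in Albumax-supplemented RPMI 1640.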
NS1 function inh – blocks influenza NS1 protein function. AID 2326. hit rate 0.4% among 270,000. Potency, µM (highest dose often 46.1 µM), for inactives: at the highest dose activity, positive = more growth; note: actives are rising curves; nearly all actives have a fitted effect of over 50% in size
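OD600 was taken as the measure of yeast growth restored by compound in an NS1-expressing S. cerevisiae strain. Cells had been washed out of glucose medium and diluted 1:100 into galactose -URA medium, pH 6.0.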
SARS PLpro yeast – blocks SARS-CoV papain-like protease in a yeast assay. S. cerevisiae expressing SARS-CoV PLpro, growth rescue. Potency, µM (top dose mostly 32.9 µM), inactives show at the top dose activity, positive = growth rescue, most hits filed as activators. hit rate 0.19% among 330,000; note: 0% is about no effect; nearly all actives have a fitted effect of over 55% in size
RE007 growth inh – less growth of the S. pombe RE007 Vpr strain; hit rate 0.21% among 360,000; S. pombe RE007 Vpr strain, BacTiter-Glo ATP luminescence, 24 h; Potency, µM (top dose mostly 92.2 µM), for the others: at the top dose activity change, negative = less growth, most hits filed as inhibitors; active = well fitted falling curve with a large enough effect; inconclusive = small, poorly fitted or top-dose-only effect; inactive = no such curve, though single readings can be large or run the other way; note: % is set by controls: 0 for no effect and ±100 for the full control effect; nearly all actives have a fitted effect of over 50% in size
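Fission yeast strain RE007, carrying one chromosomally integrated HIV-1 vpr copy, was seeded at OD 0.01 in PMG+AL medium with 23 nL pinned compound. After 24 h at 30 °C and 99% humidity, viability was read by BacTiter-Glo luminescence.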
Pf growth 96h – P. falciparum growth inhibition at 96 hours. P. falciparum luciferase reporter growth, 96 h. Potency, µM (titrated, usually from 28.7 µM), inactives show at the top dose activity change, negative = inhibition, most hits filed as inhibitors. hit rate 6.9% among 320,000. AID 504834; active = well fitted inhibition curve with a large enough effect; inconclusive = small, poorly fitted or top-dose-only effect, or another doubt; inactive = no such curve, though single readings can be large or run the other way; note: % is set by controls: 0 for no effect and ±100 for the full control effect
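Infected RBCs, 2% Hct / 0.05% parasitemia final; luciferase-reporter P. falciparum; cpd 96 h, 37 C, 5% CO2; luciferase detection reagent; luminescence.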
* marks the source's active call; other numbers are inactive results; i = inactive; u = inconclusive; x = no result shown; [ ] = another dose, or the depositor's remark. Unless noted, calls come from the whole dose curve. Potency is the fitted concentration of half-maximal effect.

SMILES | Pf growth 48h | NS1 function inh | SARS PLpro yeast | RE007 growth inh | Pf growth 96h
O=S(=O)(c1ccc(Cl)cc1)N1CCN(c2ncnc3sccc23)CC1 | x | x | 2% | 5% | x
Cc1ccc(C)c(C(=O)CN2C3=NCCCN3c3ccccc32)c1 | 7.4µM* | 3% | u | -8% | 9.3µM*
COc1cccc(Nc2nc(NCC3CCCO3)c3ccccc3n2)c1 (stereo not given) | x | -132% | -16% | 41% | -107%
Cc1nc(SCC(=O)c2cc3ccccc3oc2=O)c(C#N)c(-c2ccccc2)c1C(=O)Nc1ccccc1 | 11% | 11% | 22% | x | -83%
C=C1C2=C(C(=O)N1OC)[C@@H](O)[C@@](C)(O)[C@@H](CCCCC)O2 | x | x | x | 4% | x
CCOc1cc(N2CCOCC2)c(OCC)cc1NC(=O)c1nn(CC)c(=O)c2ccccc12 | 10µM* | x | 0% | -10% | 2.6µM*
O=[N+]([O-])c1cc(O)c2ncccc2c1 | u | x | -18% | 7.9µM* | u
CCOc1ccccc1CNC(=O)C1CCCN(c2nc3ccccc3o2)C1 (stereo not given) | 12% | -33% | -2% | x | 3.7µM*
COc1cccc(N2C(=O)CN(Cc3ccc(OC)c(OC)c3)C2=S)c1 | 1.5µM* | 1% | -3% | 0% | u
CC(=O)Nc1ccc(Nc2ccc(S(=O)(=O)C(F)(F)F)cc2[N+](=O)[O-])cc1 | 15µM* | -27% | -60% | -2% | u
C=Cc1ccc(C(=O)NC2CCCN(Cc3ccccc3F)C2)cc1 (stereo not given) | 0% | 11% | 1% | 0% | u
CC1(c2cccc(Br)c2)NC(=O)N(CC(=O)N2CCc3ccccc32)C1=O (stereo not given) | -1% | x | 5% | 2% | u
COc1cc(C(=O)Nc2cc(-c3ccccc3)[nH]n2)cc(OC)c1OC | 12µM* | -3% | -2% | 9% | 4%
c1csc(-c2nc3ccccc3[nH]2)c1 | 196% | -37% | -49% | -8% | x
COc1ccc(Cn2nnnc2C(c2cc3ccc(OC)cc3[nH]c2=O)N2CCCCCC2)cc1 (stereo not given) | 9.3µM* | -5% | -7% | 3% | 8%
CN(C)S(=O)(=O)c1cccc(N2C(=O)CC3(CCCCC3)CC2=O)c1 | -5% | x | -4% | -2% | -12%
Cn1c(CN2CCCC2)nc2cc(NC(=O)COc3ccc([N+](=O)[O-])cc3)ccc21 | 13µM* | 5% | -35% | -15% | u
CSc1n[nH]c(NC(C)=O)n1 | 1.2µM* | -4% | 2% | -5% | 8%
CC(C)N(C(=O)Cn1cc(S(=O)(=O)CC(=O)NCc2ccccc2)c2ccccc21)C(C)C | 26% | -4% | -2% | 4% | -16%
CCCNC(=O)C1CCN(S(=O)(=O)c2ccc3[nH]c(=O)ccc3c2)CC1 | 8% | 6% | 1% | 7% | -10%
Cc1ccc(C(=O)N[C@@H](C)CN2C3=NC[C@H](C(C)C)N3C[C@H]2Cc2ccc(O)cc2)cc1Br | u | -6% | 16% | -28% | 9.3µM*
CC(C)C1C(c2ccccc2)N(C)C(c2ccccc2)CC1(O)c1ccccc1 (stereo not given) | u | 2% | -3% | -5% | x
O=C(COC(=O)c1c2c(nc3ccccc13)CCN(Cc1ccccc1)C2)Nc1c(F)cccc1F | 0% | 24% | 0% | 4% | 10µM*
N#Cc1ccccc1NC(=O)COc1ccc2c(c1)OCO2 | 121% | -1% | 0% | -29% | 8.3µM*
CCc1ccc(N2C(=O)CN(Cc3cc(OC)c(OC)c(OC)c3)C2=S)cc1 | 4% | 19% | 4% | 10% | -19%
SMILES | Pf growth 48h | NS1 function inh | SARS PLpro yeast | RE007 growth inh | Pf growth 96h
CC(=O)N1c2ccc(S(=O)(=O)NCCC(=O)N(C)Cc3ccccc3)cc2CC1C (stereo not given) | 1% | -4% | -7% | -2% | 7.4µM*
CN(C)CCN(Cc1ccccc1)S(=O)(=O)c1cccc2cccnc12 | x | 0% | x | x | x
OC(CCN1CCOCC1)c1ccccc1 (stereo not given) | 75% | 11% | -6% | -12% | 121%
Cc1ccc(-c2csc(NCCn3c(-c4ccncc4)nc4cc(C(F)(F)F)ccc43)n2)cc1 | x | x | -2% | 0% | x
c1ccc(C(c2nnnn2C2CCCC2)N2CCN(c3ccccc3)CC2)cc1 (stereo not given) | 13µM* | -9% | -20% | 12% | u
O=C(COC(=O)C12CC3CC(CC(Cl)(C3)C1)C2)Nc1ccccc1 | x | x | -3% | -6% | x
CCOC(=O)N1CCc2c(sc3c2c(=O)n(Cc2ccccc2)c(=O)n3Cc2ccccc2F)C1 | 2.6µM* | 15% | -5% | -2% | u
CN(C)S(=O)(=O)c1cccc(NC(=O)CNc2cccc(S(=O)(=O)N3CCCCC3)c2)c1 | x | x | x | 15% | x
CN(C)S(=O)(=O)c1ccc(N2CCCC2)c(C(=O)Nc2ccccc2OC(F)F)c1 | u | x | -1% | -23% | 0%
COc1ccc(NC(=O)c2ccco2)cc1N | 78% | 6% | -13% | -3% | 8.3µM*
O=C(CN1CCC(n2nnc3cc(C(F)(F)F)ccc32)CC1)Nc1ccc2c(c1)OCCO2 | 12µM* | -26% | 3% | u | 11%
COCCn1c(SCc2cnc(-c3ccccc3)s2)nnc1-c1ccncc1 | u | -1% | 3% | -4% | 9.3µM*
COc1cc(C(CCN2CCOCC2)c2c(OC)cc(OC)c3c2OC(=O)CC3c2ccc(N(C)C)cc2)cc(OC)c1OC (stereo not given) | u | -27% | 1% | -17% | u
Cc1cccn2c(NCc3ccc4c(c3)OCO4)c(-c3ccc(O)cc3)nc12 | 4.1µM* | x | -1% | -5% | i
Cc1cc(OCC(=O)Nc2ccc(S(=O)(=O)N3CCN(C)CC3)cc2)ccc1Cl | 4.1µM* | -13% | -11% | -5% | 12µM*
FC(F)(F)COc1cc(-c2nnc(SCc3ccccc3)n2Cc2ccco2)cc(OCC(F)(F)F)n1 | 6.6µM* | 10% | 0% | -8% | 12µM*
COCC(C)NC(=O)Cn1c(SCc2ccccc2)nc2ccccc21 (stereo not given) | -19% | 11% | 22% | 1% | 0%
COc1cc(C(=O)Nc2ccc(NC(=O)C3CC3)nc2)cc(OC)c1OC | -21% | -1% | -3% | -1% | u
CN(C(=O)c1cc(COc2ccc(F)c(F)c2)on1)C1CCOC1 (stereo not given) | 19% | 6% | -3% | 6% | -19%
CN(C)c1ccc(/C=C2/C(=O)NC(=O)N(CCc3ccc(F)cc3)C2=O)cc1 | 17% | -16% | -9% | 17% | u
C/C(=N\N1CCCCCC1)c1c(O)n(-c2ccc(Cl)cc2)c(=O)[nH]c1=O | u | -1% | 0% | -20% | 3%
CCOC(=O)c1c(S(=O)(=O)NCC(=O)Nc2ccccc2F)c(C)n(C)c1C | 2% | -4% | 4% | -6% | u
Cc1cccc2sc(NS(C)(=O)=O)nc12 | 38% | 8% | 0% | 13% | 12%
Cc1c(CN2CCC(Oc3ccc(C(=O)N4CCCCC4)cc3)CC2)cnn1C | 20% | -6% | -6% | -7% | -100%
Cc1cc(NC(=O)CCC(=O)N(Cc2ccco2)C2(C(=O)NC3CCCC3)CCC(C)CC2)no1 (stereo not given) | 15µM* | 18% | 5% | 6% | u
